# Anthrax LF inh2: blocks Bacillus anthracis lethal factor protease; P15917; multiplex microsphere protease cleavage assay, LF; inhibition, % at 10 µM; actives 0.12% (n = 360,000); note: plate controls were buffer without enzyme for full effect and enzyme alone for no effect
# BoNT-A LC inh2: blocks Botulinum neurotoxin A light chain protease. multiplex microsphere protease substrate cleavage, flow cytometry. inhibition, % at 10 µM. actives 0.17% (n = 360,000); note: plate controls were buffer without enzyme for full effect and enzyme alone for no effect
# Autofluor counter: flagged as autofluorescent in microsphere protease counterscreen | actives 3.1% (n = 360,000) | fluorescence intensity (concentration not given with the values) | compound autofluorescence counterscreen, microsphere flow cytometry; hits give high values; in the data active = fluorescence intensity above about 16000; inconclusive = no clear call, values can overlap the other calls
# BoNT F protease: BoNT F light chain protease inhibition; Multiplex microsphere protease cleavage assay, flow cytometry; inhibition, % at 10 µM; actives 0.22% (n = 360,000); in the data active = inhibition above about 35%, passing the limit was not always enough; inconclusive = no clear call, values can overlap the other calls; note: plate controls were buffer without enzyme for full effect and enzyme alone for no effect
# TcdB GH inh: TcdB glycohydrolase inhibition | P18177 | TcdB glycohydrolase enzymatic assay, plate reader | inhibition, % at 9.99 µM | actives 0.24% (n = 350,000) | AID 652162; in the data active = inhibition above about 10%
# The depositor's hits bear a star; ? = inconclusive; · = no result shown. The sample as a whole holds a higher share of hits than the screen did. Cut-off read from the data, not from the text of the source, unless noted: active = inhibition above about 30%; inconclusive = no clear call, values can overlap the other calls; inactive = below that.
SMILES,Anthrax LF inh2,BoNT-A LC inh2,Autofluor counter,BoNT F protease,TcdB GH inh
O=C(NCC1CCCCC1)c1ccco1,0,?,22013*,-4,·
CCC1CCCCN1c1nc(-c2cccc(OC)c2O)nc2ccccc12 (stereo unspecified),-6,-3,16896*,-4,·
CCOC(=O)c1c[nH]n2c(=O)cc(C)nc12,-9,-1,4965,-15,-4
O=C(CNC(=O)c1ccco1)Nc1ccc(S(=O)(=O)N2CCCC2)cc1,1,-6,21490*,-9,·
Cc1ccc(-c2nnn(CC(=O)N(CC(=O)NC(C)C)c3cnc4ccccc4c3)n2)o1,-2,0,7183,2,0
O=C(NCc1ccco1)C1CN(S(=O)(=O)c2ccccc2)CCN1S(=O)(=O)c1ccccc1 (stereo unspecified),1,4,20955*,6,·
COc1ccc(NC(=O)N(C)C[C@H]2OCCCC[C@@H](C)Oc3ccc(NC(=O)Nc4ccc(F)cc4)cc3C(=O)N([C@H](C)CO)C[C@@H]2C)cc1,·,·,·,·,0
O=S(=O)(c1ccccc1)N1CCN=C1SCc1ccccc1,-2,0,2057,-2,10*
O=C(C[C@@H]1CC[C@@H](NC(=O)Nc2ccccc2F)[C@H](CO)O1)NCc1ccccc1,·,·,·,·,1
Cc1cccc(-c2nc(CS(=O)CC(=O)NCCCSC3CCCCC3)c(C)o2)c1 (stereo unspecified),-3,?,20646*,-2,·
C[C@@H]1CN([C@@H](C)CO)C(=O)c2cc(NC(=O)C3CCCCC3)ccc2O[C@@H](C)CCCCO[C@H]1CN(C)Cc1ccccc1,·,·,·,·,0
COCCSc1ccccc1C(=O)Nc1nnc(COC)s1,1,0,23162*,1,·
C[C@H]1CN([C@@H](C)CO)C(=O)Cc2cc(NS(C)(=O)=O)ccc2O[C@H]1CN(C)Cc1ccccc1,·,·,·,·,2
COc1ccccc1OCC(=O)N/N=C1/SCC(=O)N1Cc1ccccc1,-1,2,22284*,2,·
COc1ccccc1C(=O)N1CCC(C(=O)c2ccc(F)cc2)CC1,-21,4,19021*,3,·
COC(=O)Nc1ccc(OC)c(OC)c1,2,0,10028,-1,·
O=C(NCSC1=NCCS1)c1ccccc1,1,-4,24719*,-6,·
CN(C)CC#Cc1ccc([C@H]2[C@H]3CN(C(=O)C4CC4)CCCCN3[C@H]2CO)cc1,·,·,·,·,0
CC1(C)CC(N2CCOCC2)=CC(=[N+]2CCOCC2)C1,-6,0,4565,-3,0
CCc1ccc(C2C3=C(CC(C)(C)CC3=O)Nc3c2c(=O)[nH]c2nc(C)nn32)cc1 (stereo unspecified),-1,?,21959*,-8,·
CCOC(=O)c1cnc(SCC(=O)c2ccccc2)nc1N,0,-1,24281*,-4,·
C=CCNC(=S)NNC(=O)Cn1c(-c2ccccc2)cc(=O)n2ncnc12,32*,-3,3880,?,0
COc1ccc(S(=O)(=O)Nc2ccc3c(c2)C(=O)N([C@@H](C)CO)C[C@H](C)[C@@H](CN(C)C(=O)Cc2ccccc2)OCCCC[C@H](C)O3)cc1,·,·,·,·,2
C[C@@H]1CN([C@H](C)CO)C(=O)c2cccc(NS(=O)(=O)c3ccc(F)cc3)c2O[C@@H]1CN(C)Cc1ccc(C(=O)O)cc1,·,·,·,·,0
O=C(CSC1=NCCS1)Nc1ccc(S(=O)(=O)NC2CCCCC2)cc1,-2,-1,8080,-4,·
SMILES,Anthrax LF inh2,BoNT-A LC inh2,Autofluor counter,BoNT F protease,TcdB GH inh
S=C(c1cn(Cc2ccc(Br)cc2)c2ccccc12)N1CCOCC1,-1,0,2026,9,·
CCSc1nnc(NC(=O)/C=C/c2ccco2)s1,-1,0,4651,-2,0
Cc1ccn(-c2ccc([N+](=O)[O-])cc2)n1,-2,0,20585*,-1,·
CC(C)(O)C#Cc1ccc([C@@H]2[C@H]3CN(C(=O)c4ccc(F)cc4)CCCCN3[C@H]2CO)cc1,·,·,·,·,-11
O=C(Nc1ccc(S(=O)(=O)N2CCCc3ccccc32)cc1)C1CCCO1 (stereo unspecified),-3,-6,17480*,-3,2
O=c1c2ccccc2sn1-c1ccccc1,2,70*,3386,0,·
CN(Cc1cc(=O)[nH]c2ccccc12)C(=O)c1ccccc1,-3,2,19977*,4,2
CC(C)c1ccc2oc(-c3ccc(N)cc3)nc2c1,-2,-7,21916*,-8,·
C[C@@H]1CCCCO[C@H](CN(C)CC2CC2)[C@@H](C)CN([C@H](C)CO)C(=O)c2cc(NS(=O)(=O)c3ccccc3)ccc2O1,·,·,·,·,3
C[C@H](CO)N1C[C@H](C)[C@H](CN(C)C)Oc2cc(-c3ccccc3F)ccc2S1(=O)=O,·,·,·,·,0
CCC(=O)Nc1ccccc1C(=O)NC1CCCCC1,0,2,21479*,3,3
CN1CCN(C(=O)CCNC(=O)Cn2ccc3ccccc3c2=O)CC1,-12,2,6370,4,·
Cc1c(NC(=O)CC(=O)Nc2c(C)n(C)n(-c3ccccc3)c2=O)c(=O)n(-c2ccccc2)n1C,1,1,7785,0,·
N#C[C@@H]1[C@@H](c2ccccc2C2=CCCC2)[C@H](CO)N1C(=O)C1CCC1,·,·,·,·,1
Cc1cc(C)nc(NC(N)=NCCc2ccccc2)n1,2,0,4379,-4,10*
Nc1nc(SCC(=O)c2ccc(F)cc2)n[nH]1,1,1,2554,2,1
O=c1c2cc(N3CCOCC3)ccc2[nH]c(=S)n1CC1CCCO1 (stereo unspecified),-4,-9,22212*,-10,·
COc1ccc(N2CCN(C(=O)CCCOc3cc(=O)n(C)c4ccccc34)CC2)cc1,-4,-1,23028*,-4,·
CCOc1cc(-c2noc(CCCC(N)=O)n2)cc(Br)c1OC,-8,0,7941,-1,·
COc1nc(-c2cccs2)cc(-c2ccc(C)cc2)c1C#N,-3,5,21880*,5,·
O=C(CC1NCCNC1=O)Nc1ccc2c(c1)OCO2 (stereo unspecified),-5,-2,22917*,-8,·
Cc1cc(C)c(S(=O)(=O)N2CCCCC2C(=O)O)c(C)c1 (stereo unspecified),0,0,4041,2,13*
C[C@H]1CN([C@@H](C)CO)C(=O)Cc2cc(NC(=O)Nc3ccc(F)cc3)ccc2O[C@@H]1CN(C)Cc1ccc(C(F)(F)F)cc1,·,·,·,·,-1
C[C@@H]1CN([C@@H](C)CO)C(=O)c2cc(C3=CCCC3)cnc2O[C@H]1CN(C)C(=O)C1CCOCC1,·,·,·,·,0
Cc1nc(S(=O)(=O)N2CCN(Cc3ccc(OCCO)cc3)CC2)cn1C,·,·,·,·,2
COc1ccc(NC(=O)c2c(C(F)(F)F)nn(C)c2SCc2ccccc2)cc1,-2,-1,16890*,-3,·
C(=N\Nc1nc(-c2ccccc2)cs1)/c1cccnc1,-6,-5,23863*,-10,·
Cc1ccc(-c2ccc3c(c2)O[C@@H](CN(C)C)[C@H](C)CN([C@@H](C)CO)S3(=O)=O)cc1,·,·,·,·,-3
Cc1cccc(C)c1NC(=O)CSc1nc2ccccc2c(=O)[nH]1,0,?,22821*,-1,·
